p53ts 32C tox: cytotoxicity in p53ts cells at permissive temperature; H1299-p53A138V at 32C, ATP luminescence viability, 24 h; Potency, µM (doses to about 46.1 µM), usual class: cytotoxic; actives 0.93% (n = 130,000); AID 924; also: nearly all actives have a fitted effect of over 55% in size
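ATP-content luminescence (ATPlite) read-out after 24 h compound exposure at 32C in H1299-p53A138V cells (600/well). Tested up to 46 uM. Normalized to DMSO (0%) and 100 uM tamoxifen (100% killing); Hill-fit AC50.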
YjeE inh: inhibitors of E. coli YjeE (TsaE) | Potency, µM | purified YjeE enzyme, qHTS inhibition assay | actives 0.05% (n = 71,000) | P0AF67 | AID 605
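Fluorescence polarization of a BODIPY Texas Red–ADP probe (2 uM) bound to purified YjeE (10 uM) was read after 15 min room-temperature incubation with compounds. Loss of polarization marks inhibitors; ADP serves as titrated control.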
Tau filament bind: binds recombinant human tau filaments | P10636 | recombinant tau filaments, thioflavin S fluorescence, 15 h; filaments grown with octadecylsulfate alongside compound | Potency, µM (highest dose often 57.1 µM) | actives 2% (n = 71,000) | AID 596;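 also: actives lower thioflavin S fluorescence by blocking filaments or displacing dye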
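Recombinant tau protein (human, 1 uM final) plus 30 uM ODS in HEPES pH 7.4 with NaCl, DTT and thioflavine S. Compound present from the start; fluorescence at 510 nm after 15 h, 37 C.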
p53ts 39C tox: kills p53ts cells at the nonpermissive temperature; H1299-p53A138V viability at 39C, ATP luminescence, 24 h; Potency, µM (top dose mostly 46.1 µM), actives largely listed as cytotoxic; actives 1.5% (n = 130,000); AID 902; also: nearly all actives have a fitted effect of over 55% in size
DNA Pol III inh: DNA polymerase III holoenzyme inhibition. reconstituted DNA polymerase III holoenzyme replication, biochemical. Potency, µM (top dose mostly 57.1 µM). actives 0.25% (n = 71,000). AID 603
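Reconstituted *E. coli* holoenzyme (0.35 nM Pol III, 1 nM beta, 154 nM SSB, 2 nM primase) was preincubated with compound for 15 min at RT. Synthesis on 1.4 nM ssM13Gori ran 35 min, then was stopped with PicoGreen/EDTA and read as dsDNA fluorescence.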
ERK AVP inh: inhibitors of vasopressin-stimulated ERK signaling pathway; HEK293-V1b, vasopressin-stimulated pERK AlphaScreen; Potency, µM (highest dose often 57.5 µM), hits mostly inhibitors; actives 0.99% (n = 72,000); AID 995; also: nearly all actives have a fitted effect of over 55% in size
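Overnight-seeded V1b-HEK293 cells in 1% FBS got compound, then vasopressin (25 nM final, 5 min, 37C), then lysis buffer. AlphaScreen detection of phospho-ERK; activity normalized to basal and full-stimulation controls.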
Of the large screens only hits and unclear results are named; the others gave an inactive call; ! = a repeat was not active. Shown are actives, neighbours in structure and some others; about 3.2% of the full set was active somewhere. Calls follow the shape of the dose curve; as a rule, active = well fitted curve in the direction sought with a large enough effect; inconclusive = small, poorly fitted or top-dose-only effect, or another doubt; inactive = no such curve, though single readings can be large; an effect the other way counts as inactive or inconclusive.

Cc1ccc(NC(=O)C2CCCN(c3nnc(-n4c(C)ccc4C)s3)C2)cc1Cl (stereo not given)	none (no result: YjeE inh, Tau filament bind, DNA Pol III inh, ERK AVP inh)
Cc1cc(C(=O)CN2C(=O)C3CC=CCC3C2=O)c(C)n1-c1ccccc1 (stereo not given)	p53ts 32C tox 10µM, p53ts 39C tox 12.6µM
COc1ccc(CCNc2ncnc3c2oc2ccccc23)cc1OC	ERK AVP inh 31.6µM
CCOc1cc2[nH]c(=O)n(Cc3ccc(C(=O)N4CCN(c5cccc(Cl)c5)CC4)cc3)c(=O)c2cc1OCC	none (no result: YjeE inh, Tau filament bind, DNA Pol III inh, ERK AVP inh)
NC(=NCCCCCCN=C(N)/N=C(\N)Nc1ccc(Cl)cc1)/N=C(\N)Nc1ccc(Cl)cc1	YjeE inh inconclusive, Tau filament bind 6.3µM!, ERK AVP inh inconclusive (no result: p53ts 32C tox, p53ts 39C tox)
COc1cccc(Cn2c(=O)c(-c3ccc(Cl)cc3)nc3cnc(OC)nc32)c1	Tau filament bind 13µM
CCOC(=O)c1sc(N)c(C(=O)Nc2ccc(C)cc2C)c1C	none (no result: YjeE inh, Tau filament bind, DNA Pol III inh, ERK AVP inh)
O=C(CN1CCOc2ccccc21)NC1CCN(Cc2ccccc2)CC1	Tau filament bind 13µM
C/C(CCN1CCCc2nc(C)c(C)cc21)=N\O[C@@H](C)c1cn([C@H](CO)Cc2ccccc2)nn1	none (no result: YjeE inh, Tau filament bind, DNA Pol III inh)
COC(=O)/C=C/C(C)=C/C=C/C(C)=C/C=C/C=C(C)/C=C/C=C(C)/C=C/C(=O)O	none (no result: YjeE inh, Tau filament bind, DNA Pol III inh)
CCCCCCC1=Cc2cc(OC)c(OC)cc2C(C(C(C)=O)C(=O)OC)O1 (stereo not given)	none (no result: YjeE inh, Tau filament bind, DNA Pol III inh)
CCCCCSc1nc2sc3c(c2c(=O)n1-c1ccc(OC)cc1)CCN(C(C)=O)C3	p53ts 32C tox inconclusive, p53ts 39C tox 13µM (no result: YjeE inh, Tau filament bind, DNA Pol III inh, ERK AVP inh)
COc1ccc(S(=O)(=O)N2CCC(C(=O)Nc3cccc(Cl)c3)CC2)cc1OC	none (no result: YjeE inh, Tau filament bind, DNA Pol III inh, ERK AVP inh)
CCNc1ncc2nc(-c3cc(F)cc(F)c3)c(=O)n(-c3ccccc3)c2n1	none
Cc1cn(C)c(CC(=O)Nc2ccc(F)cc2Cl)c1C(=O)O	none (no result: YjeE inh, Tau filament bind, DNA Pol III inh, ERK AVP inh)
N[C@@H](Cc1cc(-c2ccc(Cl)cc2Cl)cc(CP(=O)(O)O)c1O)C(=O)O	Tau filament bind 40µM, DNA Pol III inh 32µM, ERK AVP inh inconclusive
CCOc1ccc(CCNC(=O)CCc2c(C)nc3cc(-c4ccccc4OC)nn3c2C)cc1	none (no result: YjeE inh, Tau filament bind, DNA Pol III inh, ERK AVP inh)
Clc1ccccc1-c1cc(NCc2ccccc2)ncn1	ERK AVP inh 25.1µM
Nc1ccccc1N=Nc1c(S(=O)(=O)O)cc2cc(S(=O)(=O)O)cc(O)c2c1O	DNA Pol III inh 2.51µM
COC(=O)c1cc(CSc2nnc(-c3ccccc3)c(-c3ccccc3)n2)oc1C	Tau filament bind 16µM
CC(=O)Oc1cc(OC(C)=O)c2c(=O)cc(-c3ccc(OC(C)=O)c(OC(C)=O)c3)oc2c1	Tau filament bind inconclusive, ERK AVP inh inconclusive
O=C1CC(O)(C(F)(F)F)Oc2c1ccc1ccccc21 (stereo not given)	p53ts 32C tox inconclusive, p53ts 39C tox inconclusive, ERK AVP inh 15.8µM
c1coc(C2Nc3cccc4cccc(c34)N2)c1	Tau filament bind 6.31µM, DNA Pol III inh 3.98µM, ERK AVP inh inconclusive
CCCCS(=O)(=O)/C=C\C=C/S(=O)(=O)CCCC	p53ts 32C tox 20µM, p53ts 39C tox inconclusive, ERK AVP inh 3.2µM
COc1ccc(Cl)cc1NC(=O)NC(C)c1ccncc1 (stereo not given)	none
Cc1ccc(-c2n[nH]c(=O)c3ccccc23)cc1N	none
CCC(=O)Oc1cc(C(C)(C)C)cc2cc(-c3nc(-c4ccc(OC)cc4OC)no3)c(=O)oc12	none (no result: YjeE inh, Tau filament bind, DNA Pol III inh, ERK AVP inh)
COc1cccc(Cn2c(=O)c(-c3ccc(Cl)cc3)nc3cnc(N4CCNCC4)nc32)c1	p53ts 32C tox 13µM, Tau filament bind 4µM, p53ts 39C tox inconclusive
CN(C)c1ccc(-c2cc(NCc3cccnc3)ncn2)cc1	p53ts 32C tox inconclusive, p53ts 39C tox 7.94µM
O=C1CC(c2ccc3c(c2)OCO3)Sc2nc3ccccc3n21 (stereo not given)	p53ts 32C tox 13µM, p53ts 39C tox 13µM
Cc1cc(-n2c(C)cc(C(=O)CSc3ncnc4ccccc34)c2C)no1	ERK AVP inh 20µM
Cc1ccc2c(c1[N+](=O)[O-])C(=O)c1ccccc1C2=O	none
O=C(Nc1ccc(N2CCN(C(=O)c3ccccc3)CC2)c(Cl)c1)c1ccco1	p53ts 39C tox inconclusive, ERK AVP inh inconclusive
COc1cccc(Cn2c(=O)c(-c3ccc(Cl)cc3)nc3cncnc32)c1	Tau filament bind 25µM, p53ts 39C tox inconclusive, ERK AVP inh inconclusive
O=C1[C@H]2[C@H]3[C@H](O)[C@H](O)C/C(=N/OCc4ccccc4)[C@@H]3CC[C@@H]2C(=O)N1C1CCCCC1	none (no result: YjeE inh, Tau filament bind, DNA Pol III inh)
COc1cccc(Cn2c(=O)cnc3cnc(OCc4ccccc4)nc32)c1	Tau filament bind inconclusive
COc1cccc(OCc2nc3ccccc3[nH]2)c1	p53ts 32C tox 15.8µM, p53ts 39C tox inconclusive
CC(C)Oc1cccc(-c2cc(C(=O)N3CCN(S(C)(=O)=O)CC3)c3ccccc3n2)c1	p53ts 32C tox inconclusive, p53ts 39C tox inconclusive
Cc1c2cnn(-c3ccccc3)c(=O)c2c(C)n1C(C)C(=O)NCc1cccc(Br)c1 (stereo not given)	none (no result: YjeE inh, Tau filament bind, DNA Pol III inh, ERK AVP inh)
O=C(Nn1cnnc1)c1cc(-c2ccccn2)nc2ccccc12	none
Cn1c(C(=O)N2CCCC(C(=O)NCCCc3ccccc3)C2)cc2sccc21 (stereo not given)	ERK AVP inh 20µM

Screens as filed in PubChem BioAssay.
